Article PMC4336329 (PLoS ONE, 2015)
The whole screen tested about 310,000 compounds, of which about 14,000 (4.5%) showed an effect of 50% or more. Effects have a minus sign here. This is one part of a sample in which strong results are shown more often than they occur.

target: human ether-à-go-go-related gene (hERG) potassium channel (human, UniProt Q12809); experiment: primary screen, population patch clamp on CHO cells stably expressing hERG; higher = less effect of the substance
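Also: peak tail current of the secondary pulse compared with the same well before compound.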

human ether-à-go-go-related gene (hERG) potassium channel, sequence (Q12809 whole entry, looked up): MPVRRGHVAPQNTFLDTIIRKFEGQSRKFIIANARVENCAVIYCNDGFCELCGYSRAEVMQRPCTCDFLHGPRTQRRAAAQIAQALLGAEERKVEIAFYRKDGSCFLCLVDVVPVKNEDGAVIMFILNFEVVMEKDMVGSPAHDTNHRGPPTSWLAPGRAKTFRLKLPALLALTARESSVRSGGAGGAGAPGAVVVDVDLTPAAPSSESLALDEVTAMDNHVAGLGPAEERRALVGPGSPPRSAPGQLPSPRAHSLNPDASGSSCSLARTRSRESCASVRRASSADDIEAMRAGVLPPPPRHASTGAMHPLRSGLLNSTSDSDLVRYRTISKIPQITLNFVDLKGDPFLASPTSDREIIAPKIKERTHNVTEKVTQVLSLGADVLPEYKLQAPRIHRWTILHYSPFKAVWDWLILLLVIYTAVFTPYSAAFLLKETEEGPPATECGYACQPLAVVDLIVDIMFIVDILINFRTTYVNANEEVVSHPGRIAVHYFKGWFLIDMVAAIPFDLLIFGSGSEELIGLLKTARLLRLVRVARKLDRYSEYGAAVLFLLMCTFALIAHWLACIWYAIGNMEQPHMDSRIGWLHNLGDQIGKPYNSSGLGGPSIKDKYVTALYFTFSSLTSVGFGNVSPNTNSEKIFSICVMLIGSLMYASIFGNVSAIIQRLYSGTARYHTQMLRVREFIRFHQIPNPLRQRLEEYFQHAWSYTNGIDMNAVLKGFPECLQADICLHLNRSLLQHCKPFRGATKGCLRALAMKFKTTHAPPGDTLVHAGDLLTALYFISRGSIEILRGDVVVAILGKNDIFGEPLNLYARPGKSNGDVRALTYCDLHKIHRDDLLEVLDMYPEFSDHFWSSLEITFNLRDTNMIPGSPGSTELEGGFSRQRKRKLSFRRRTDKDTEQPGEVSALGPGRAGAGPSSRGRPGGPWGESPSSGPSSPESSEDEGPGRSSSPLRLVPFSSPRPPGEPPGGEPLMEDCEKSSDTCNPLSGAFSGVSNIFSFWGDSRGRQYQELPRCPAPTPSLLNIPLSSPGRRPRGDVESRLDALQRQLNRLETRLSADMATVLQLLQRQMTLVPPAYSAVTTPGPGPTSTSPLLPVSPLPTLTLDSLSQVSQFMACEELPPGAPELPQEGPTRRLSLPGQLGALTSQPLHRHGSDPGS

Compared with N#Cc1nc(-c2ccco2)oc1N1CCOCC1, N#Cc1nc(-c2ccco2)oc1N1CCN(c2ccccc2)CC1 is lower in “hERG current change (%, negative = inhibition) at 10uM” value: 4.48% for the first, -62.9% for the second.

Compared with COc1ccc(-c2nc(C#N)c(N3CCN(C(=O)c4ccco4)CC3)o2)cc1OC, COc1cccc(-c2nc(C#N)c(N3CCN(C(=O)c4ccco4)CC3)o2)c1 is lower in “hERG current change (%, negative = inhibition) at 10uM” value: 0.504% for the first, -35.1% for the second.

First: N#Cc1nc(-c2ccccc2Cl)oc1N1CCN(C(=O)c2ccco2)CC1
Second: N#Cc1nc(-c2ccccc2F)oc1N1CCN(C(=O)c2ccco2)CC1
The “hERG current change (%, negative = inhibition) at 10uM” value of the first is higher: -9.47% for the first, -18.2% for the second.

Compared with COc1ccc(N2CCN(c3oc(-c4ccco4)nc3C#N)CC2)cc1, N#Cc1nc(-c2ccc(F)cc2)oc1N1CCN(C(=O)c2ccco2)CC1 is lower in “hERG current change (%, negative = inhibition) at 10uM” value: -47.9% for the first, -75.2% for the second.

Going from N#Cc1nc(-c2ccccc2)oc1N1CCN(C(=O)c2ccco2)CC1 to O=C(NC(=S)N1CCN(C/C=C/c2ccccc2)CC1)c1ccco1, the “hERG current change (%, negative = inhibition) at 10uM” value rises from -75.7% to -35%.

Going from O=C(CCCN1C(=O)c2ccccc2C1=O)NCCCN1CCOCC1 to O=C(NCCN1CCOCC1)c1ccc(NS(=O)(=O)c2cccc([N+](=O)[O-])c2)cc1, the “hERG current change (%, negative = inhibition) at 10uM” value falls from 20.3% to 10.6%.

First: CCCCCCCCCCCCN1[C@@H](CC(=O)OC)c2cc(F)cc(F)c2S1(=O)=O
Second: CCOc1ccc(C(=O)NCC(=O)OCc2cc([N+](=O)[O-])cc3c2OCOC3)cc1OCC
The “hERG current change (%, negative = inhibition) at 10uM” value of the first is higher: 11.1% for the first, -12% for the second.

Going from CCN(CC)/C(=N\S(=O)(=O)c1ccc(F)cc1)c1ccccc1 to COc1cccc(/C=N/NC(=O)c2cccc([N+](=O)[O-])c2)c1OS(=O)(=O)c1ccccc1, the “hERG current change (%, negative = inhibition) at 10uM” value falls from 8.34% to -16.2%.

First: Cc1cc2n(n1)C(c1sccc1C)Nc1ccccc1-2 (stereo not drawn)
Second: c1cncc(C2Nc3ccccc3-c3nc4ccccc4n32)c1 (stereo not drawn)
The “hERG current change (%, negative = inhibition) at 10uM” value of the first is lower: -15.9% for the first, -5.58% for the second.

First: Cc1ccc(Cn2c(C(CO)Nc3nc(-c4ccc(F)cc4)cs3)nc3ccccc32)cc1 (stereo not drawn)
Second: c1ccc(C2Nc3ccccc3-c3nc4ccccc4n32)cc1 (stereo not drawn)
The “hERG current change (%, negative = inhibition) at 10uM” value of the first is higher: 15.4% for the first, -18.1% for the second.

First: CCOC(=O)c1ccc(NC(=O)NCCc2cnc[nH]2)cc1
Second: CCOC(=O)C1=C(C)NC(=O)NC1c1ccc(N(CC)CC)cc1 (stereo not drawn)
The “hERG current change (%, negative = inhibition) at 10uM” value of the first is higher: 4.44% for the first, -6.39% for the second.

Going from O=C(c1ccccc1[N+](=O)[O-])N1CCCC(C(=O)N2CCCCCC2)C1 (stereo not drawn) to COc1ccc(S(=O)(=O)N2CCC(N3CCCCC3)CC2)cc1, the “hERG current change (%, negative = inhibition) at 10uM” value falls from 10.6% to -11.7%.

Going from O=C(Nc1cccc(F)c1)c1cc(-c2ccco2)nc2ccccc12 to CS(=O)(=O)Nc1cccc(C2=NN(S(=O)(=O)c3ccccc3)C(c3ccco3)C2)c1 (stereo not drawn), the “hERG current change (%, negative = inhibition) at 10uM” value falls from 9.26% to -29.9%.

Going from COc1ccc(S(=O)(=O)N2CCC(n3cnc4cc(C(F)(F)F)ccc43)CC2)cc1 to O=S(=O)(c1ccc(Cl)cc1)N1CCC(n2cnc3cc(C(F)(F)F)ccc32)CC1, the “hERG current change (%, negative = inhibition) at 10uM” value falls from -73.1% to -78.4%.

Going from O=C(O)c1cccc(S(=O)(=O)N2CCC(n3nnc4cc(C(F)(F)F)ccc43)CC2)c1 to O=C(O)c1ccc(S(=O)(=O)N2CCC(n3nnc4cc(C(F)(F)F)ccc43)CC2)cc1, the “hERG current change (%, negative = inhibition) at 10uM” value falls from 20.7% to -37.7%.

Going from COc1ccc(S(=O)(=O)N2CCC(N3CCCC3)CC2)cc1 to COc1ccc(C)cc1N(CC(=O)N1CCCCCC1)S(C)(=O)=O, the “hERG current change (%, negative = inhibition) at 10uM” value falls from 22.3% to 12.2%.

Going from O=C(c1ccc2c(c1)OCO2)C1CCCN(Cc2cn[nH]c2-c2cccc(F)c2)C1 (stereo not drawn) to O=C(c1ccc2c(c1)OCO2)C1CCCN(Cc2cn[nH]c2-c2ccccc2)C1 (stereo not drawn), the “hERG current change (%, negative = inhibition) at 10uM” value rises from -78.1% to -72.2%.

Compared with O=C(c1ccc2c(c1)OCO2)C1CCCN(Cc2c(F)cccc2Cl)C1 (stereo not drawn), O=C(c1ccc2c(c1)OCO2)C1CCCN(Cc2ccccn2)C1 (stereo not drawn) is higher in “hERG current change (%, negative = inhibition) at 10uM” value: -32.5% for the first, -30.9% for the second.

Compared with c1ccc(-c2[nH]ncc2CN2CCN(Cc3ccc4c(c3)OCO4)CC2)cc1, Cc1ccc(CN2CCN(Cc3cn[nH]c3-c3cccc(F)c3)CC2CCO)o1 (stereo not drawn) is higher in “hERG current change (%, negative = inhibition) at 10uM” value: -37.9% for the first, -25.8% for the second.

Going from O=C(Nc1ccc2c(c1)OCO2)N1CCCc2ccccc21 to N#Cc1ccccc1OCC(=O)Nc1ccc2c(c1)OCCCO2, the “hERG current change (%, negative = inhibition) at 10uM” value falls from 11.7% to 3.08%.

Compared with COc1cc(/C=N/NC(=O)c2ccc(O)cc2)ccc1OCC(=O)Nc1cccc([N+](=O)[O-])c1, COc1ccc(/C=N/NC(=O)c2ccc(NC(=O)C3CCCCC3)cc2)cc1O is higher in “hERG current change (%, negative = inhibition) at 10uM” value: 10.3% for the first, 24.3% for the second.

First: O=S1(=O)N(Cc2ccccc2F)CCCN1Cc1c(F)cccc1Cl
Second: Cc1ccc(/C=N/N2CCN(Cc3cccc4ccccc34)CC2)s1
The “hERG current change (%, negative = inhibition) at 10uM” value of the first is higher: 7.29% for the first, -3.05% for the second.

First: CC(=O)Nc1ccc(S(=O)(=O)NCc2ccc3[nH]c(C)cc3c2)cc1
Second: Cc1cccc(CCNC(=O)CCS(=O)(=O)c2ccc(Br)cc2)c1
The “hERG current change (%, negative = inhibition) at 10uM” value of the first is higher: 21% for the first, 8.8% for the second.

First: N#Cc1ccccc1NC(=O)CN1CCN(c2ccccn2)CC1
Second: O=C(CN1CCN(c2ccccn2)CC1)Nc1ccccc1Br
The “hERG current change (%, negative = inhibition) at 10uM” value of the first is higher: -29.8% for the first, -31.6% for the second.

First: Cc1ccc(NC(=O)CN2CCN(c3ccccn3)CC2)c(Cl)c1
Second: Cc1cc(Br)ccc1NC(=O)CN1CCN(c2ccccn2)CC1
The “hERG current change (%, negative = inhibition) at 10uM” value of the first is higher: -1.57% for the first, -71.5% for the second.

Compared with O=C(CN1CCN(c2ccccn2)CC1)Nc1ccc(Br)cc1, N#Cc1ccc(NC(=O)CN2CCN(c3ccccn3)CC2)cc1 is lower in “hERG current change (%, negative = inhibition) at 10uM” value: -57.7% for the first, -71.9% for the second.

First: Cc1ccc([N+](=O)[O-])cc1NC(=O)C(C)N1CCCCC1 (stereo not drawn)
Second: Cc1cc([N+](=O)[O-])ccc1NC(=O)C(C)N1CCN(c2ccccn2)CC1 (stereo not drawn)
The “hERG current change (%, negative = inhibition) at 10uM” value of the first is higher: 30.2% for the first, -71.4% for the second.

Compared with CC(C(=O)Nc1cc([N+](=O)[O-])ccc1Cl)N1CCN(c2ccccc2)CC1 (stereo not drawn), O=C(CN1CCN(c2ccccn2)CC1)Nc1ccccc1 is lower in “hERG current change (%, negative = inhibition) at 10uM” value: 12.3% for the first, -9.4% for the second.

Going from CC(=O)Nc1ccc(NC(=O)CN2CCN(c3ccccn3)CC2)cc1 to O=C(CN1CCN(c2ccccn2)CC1)Nc1ccc(F)cc1.O=C(O)C(=O)O, the “hERG current change (%, negative = inhibition) at 10uM” value falls from 13.3% to -47.2%.

First: Cc1cc(NC(=O)CSc2ccc(-c3ccc(Br)cc3)nn2)no1
Second: Cc1cccc(C(=O)N(C)c2nnc(-c3ccncc3)s2)c1
The “hERG current change (%, negative = inhibition) at 10uM” value of the first is higher: 11.1% for the first, 1.3% for the second.

Going from Cc1cc(C)cc(N(CCC#N)C(=O)CSc2n[nH]c(N)n2)c1 to Cc1cc(NC(=O)CCC(=O)N(CC(=O)NCC2CCCO2)c2ccc(C)c(C)c2)no1 (stereo not drawn), the “hERG current change (%, negative = inhibition) at 10uM” value falls from 12.6% to 8.68%.

Going from COc1ccc(S(=O)(=O)N2N=C(c3ccc(NS(C)(=O)=O)cc3)CC2c2ccco2)cc1 (stereo not drawn) to CS(=O)(=O)Nc1ccc(C2=NN(S(=O)(=O)c3ccc(F)cc3)C(c3ccco3)C2)cc1 (stereo not drawn), the “hERG current change (%, negative = inhibition) at 10uM” value rises from -74.2% to -70.2%.

First: Cc1ccc(C2=NN(S(=O)(=O)c3ccccc3)C(c3ccco3)C2)cc1 (stereo not drawn)
Second: CCS(=O)(=O)Nc1ccc(C2=NN(S(=O)(=O)c3ccc(F)cc3)C(c3ccco3)C2)cc1 (stereo not drawn)
The “hERG current change (%, negative = inhibition) at 10uM” value of the first is higher: 8.53% for the first, -38.8% for the second.

Compared with COc1ccc(S(=O)(=O)N2N=C(c3cccc(NS(C)(=O)=O)c3)CC2c2ccco2)cc1 (stereo not drawn), c1ccc2c(c1)NC(c1ccncc1)n1c-2nc2ccccc21 (stereo not drawn) is lower in “hERG current change (%, negative = inhibition) at 10uM” value: -3.61% for the first, -66.2% for the second.

Compared with CCCc1cc(=O)oc2cc(C)cc(OCC(=O)NCC(O)c3ccccc3)c12 (stereo not drawn), COc1ccccc1CNC(=O)C1(C)Oc2cccnc2NC1=O (stereo not drawn) is lower in “hERG current change (%, negative = inhibition) at 10uM” value: 13.5% for the first, 9.69% for the second.

Going from S=C(NCc1ccco1)N1CCN(Cc2ccco2)CC1 to S=C(NCc1ccco1)N1CCN(C/C=C/c2ccccc2)CC1, the “hERG current change (%, negative = inhibition) at 10uM” value falls from 1.76% to -56.2%.

First: O=C(/C=C/c1ccco1)N1CCN(C/C=C/c2ccccc2)CC1
Second: O=C(/C=C/c1ccco1)N1CCN(S(=O)(=O)/C=C/c2ccccc2)CC1
The “hERG current change (%, negative = inhibition) at 10uM” value of the first is lower: -58.8% for the first, -45% for the second.

Going from O=C(/C=C/c1ccco1)N1CCC(Cc2ccccc2)CC1 to CC1CCC(NC(=O)COC(=O)c2ccco2)CC1 (stereo not drawn), the “hERG current change (%, negative = inhibition) at 10uM” value rises from 4.42% to 7.07%.

First: Cc1ccc(NC(=O)Cn2ccsc2=N)c([N+](=O)[O-])c1.Cl
Second: CCOC(=O)c1[nH]ncc1[C@@H]1C[C@H]2CN(Cc3cccc(Cl)c3)C(=O)[C@]23CCCN13
The “hERG current change (%, negative = inhibition) at 10uM” value of the first is higher: 35.1% for the first, -27.4% for the second.

Compared with CC(C)CCNc1nc(N)c([N+](=O)[O-])c(N2CCCCCC2)n1, Cc1c([C@@H]2C[C@H]3CN(Cc4cccc(Cl)c4)C(=O)[C@]34CCCN24)cnn1C is lower in “hERG current change (%, negative = inhibition) at 10uM” value: 12.1% for the first, -45.5% for the second.

Going from O=C1N(Cc2cccc(Cl)c2)C[C@@H]2C[C@@H](c3c[nH]c4ccccc34)N3CCC[C@@]123 to Cn1cc([C@@H]2C[C@H]3CN(Cc4cccc(Cl)c4)C(=O)[C@]34CCCN24)c2ccccc21, the “hERG current change (%, negative = inhibition) at 10uM” value rises from -74.8% to -72.7%.

Compared with O=C1N(Cc2cccc(Cl)c2)C[C@@H]2C[C@@H](c3cccc4ncccc34)N3CCC[C@@]123, CCOc1ccc(CN2CCNC(=O)C2CC(=O)NC2CCOCC2)cc1 (stereo not drawn) is higher in “hERG current change (%, negative = inhibition) at 10uM” value: -48.8% for the first, -44.7% for the second.
